Assay outcomes as filed in PubChem.
HP1b chromo inh: HTS for Inhibitors of HP1-beta Chromodomain Interactions with Methylated Histone Tails. actives 0.56% (n = 390,000). Chromobox protein homolog 1 (Homo sapiens), P83916. Potency, µM (titrated, usually from 114 µM), usual class: inhibitors. AlphaScreen HP1-beta / biotin-H3K9me3 peptide binding. AID 540317, 2011; note: nearly all actives have a fitted effect of over 70% in size
Target sequence (P83916 whole entry, looked up): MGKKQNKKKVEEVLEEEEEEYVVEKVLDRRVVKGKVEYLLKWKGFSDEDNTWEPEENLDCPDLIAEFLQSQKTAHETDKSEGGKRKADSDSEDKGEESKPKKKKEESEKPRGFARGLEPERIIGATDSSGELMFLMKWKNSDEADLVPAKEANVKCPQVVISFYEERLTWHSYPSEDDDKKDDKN
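Compound inhibition of the preformed complex between 50 nM HP1-beta and 50 nM biotinylated H3K9me3 peptide was read by AlphaScreen. Buffer was PBS pH 7.4 with 0.01% Tween-20. Incubations ran 30 min at room temperature, with 10 ug/mL donor/acceptor beads.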
L3MBTL1 inh: qHTS Assay for the Inhibitors of L3MBTL1; Lethal(3)malignant brain tumor-like protein 1 (Homo sapiens), Q9Y468; AlphaScreen L3MBTL1–H3K9me1 peptide binding; Potency, µM (doses to about 57.1 µM), usual class: inhibitors; actives 0.66% (n = 230,000); note: nearly all actives have a fitted effect of over 60% in size
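Displacement of a biotinylated histone H3(1-15) peptide monomethylated at Lys9 (75 nM) from L3MBTL1 (50 nM) was measured by AlphaScreen after a 30 min room-temperature compound incubation; cefsulodin titration served as intraplate control.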
JMJD2A Tudor inh: qHTS Assay for Inhibitors of JMJD2A-Tudor Domain; Lysine-specific demethylase 4A (Homo sapiens), O75164; AlphaScreen JMJD2A-Tudor / H3K4me3 peptide binding; Potency, µM (series often up to 114 µM), hits mostly inhibitors; actives 4.4% (n = 390,000); AID 504339, 2011; note: nearly all actives have a fitted effect of over 50% in size
Sfp inh: qHTS Assay for Inhibitors of Bacillus subtilis Sfp phosphopantetheinyl transferase (PPTase); Potency, µM, usual class: inhibitors; 4'-phosphopantetheinyl transferase ffp (Bacillus subtilis), Q9F4F7; actives 3.5% (n = 310,000); Biochemical Sfp PPTase activity, qHTS;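 note: the enzyme is Sfp with the accession as filed and its product quenches rhodamine fluorescence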
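After 15 min at room temperature with compound, 15 nM Sfp received 5 uM rhodamine-CoA plus 12.5 uM BHQ-2-ybbR (50 mM Hepes pH 7.6, 10 mM MgCl2). Rate came from the fluorescence difference over 30 min, ex 525/em 598 nm.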
G9a block: qHTS Assay for Inhibitors of Histone Lysine Methyltransferase G9a; actives 8.8% (n = 350,000); AID 504332, 2011; Histone-lysine N-methyltransferase EHMT2 (Homo sapiens), Q96KQ7; G9a H3K9 monomethylation, AlphaScreen, 2 h; Potency, µM (series often up to 102 µM), most hits filed as inhibitors; note: nearly all actives have a fitted effect of over 75% in size
Target sequence (Q96KQ7 913-1193 limits assumed): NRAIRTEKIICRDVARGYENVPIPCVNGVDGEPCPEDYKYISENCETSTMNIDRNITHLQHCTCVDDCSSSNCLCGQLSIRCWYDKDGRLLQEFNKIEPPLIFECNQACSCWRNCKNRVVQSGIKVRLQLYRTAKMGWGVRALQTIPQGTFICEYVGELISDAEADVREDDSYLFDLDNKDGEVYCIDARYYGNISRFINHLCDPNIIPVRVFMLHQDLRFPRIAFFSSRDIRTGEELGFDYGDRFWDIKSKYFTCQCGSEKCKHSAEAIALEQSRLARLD
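Readings reflect AlphaScreen signal from monomethyl-H3K9 antibody detection. HMT at 20 nM; substrate b-H3K9 500 nM; cofactor SAM 20 uM; 2 h RT reaction; compounds tested as titrations in qHTS with 15 min preincubation.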
BAZ2B inh: qHTS Assay for Inhibitors of BAZ2B; Bromodomain adjacent to zinc finger domain protein 2B (Homo sapiens), Q9UIF8; AlphaScreen BAZ2B-H3K14Ac peptide displacement; Potency, µM (top dose mostly 114 µM), hits mostly inhibitors; actives 4.4% (n = 360,000); note: nearly all actives have a fitted effect of over 60% in size
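AlphaScreen displacement of biotin-H3(5-23)K14Ac peptide (50 nM final) from BAZ2B (50 nM final) in PBS pH 7.4, 0.01% Tween-20; complex preformed 30 min RT, then compounds (top 110 uM) 30 min RT, beads 20 min dark.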
Each line names hits and unclear results; the compound was inactive in the other large screens. Hits are enriched below; roughly 12% of the tested compounds scored in any of these assays. Calls come from the whole dose curve; as a rule, active = well fitted curve in the direction sought with a large enough effect; inconclusive = small, poorly fitted or top-dose-only effect, or another doubt; inactive = no such curve, though single readings can be large; an effect the other way counts as inactive or inconclusive.

CC(CCC(=O)O)C1CCC2C3CC[C@H]4CC(O)CC[C@@]4(C)C3C=C[C@]12C (stereo partly drawn)	none (no result: HP1b chromo inh, L3MBTL1 inh, JMJD2A Tudor inh, BAZ2B inh)
CCOC(=O)c1c(C)oc2ncnc(Nc3ccc(F)cc3Cl)c12	none (no result: L3MBTL1 inh, Sfp inh)
Cc1ccc(CNC(=O)COC(=O)C2CCN(S(=O)(=O)c3cccs3)CC2)cc1	none (no result: BAZ2B inh)
CC1CN(C2CCN(S(=O)(=O)c3ccc(F)cc3)CC2)CC(C)O1 (stereo not drawn)	HP1b chromo inh inconclusive, JMJD2A Tudor inh 2.82µM, G9a block 10µM, BAZ2B inh 31.6µM (no result: L3MBTL1 inh)
CCCCNC(=S)Nc1ccc(C(F)(F)F)cc1	none
CC(=O)c1cc(Cl)ccc1OCC(=O)Nc1cccc(S(=O)(=O)N2CCCC2)c1	G9a block 7.1µM (no result: Sfp inh)
Nc1cc(S(=O)(=O)O)cc([N+](=O)[O-])c1O	HP1b chromo inh 35µM, L3MBTL1 inh inconclusive, JMJD2A Tudor inh 35µM, Sfp inh 79µM, G9a block 45µM, BAZ2B inh inconclusive
Cc1ccc2occ(CC(=O)Nc3c(C(=O)Nc4ccc(Cl)cc4)oc4ccccc34)c2c1	none (no result: L3MBTL1 inh, Sfp inh)
COc1cccc(NC2=C(NCCO)C(=O)c3ccccc3C2=O)c1	HP1b chromo inh inconclusive, JMJD2A Tudor inh 50µM, BAZ2B inh 35µM
Cc1ccc(S(=O)(=O)Nc2ccc(N3CCOCC3)cc2)cc1C	JMJD2A Tudor inh inconclusive, G9a block 45µM (no result: L3MBTL1 inh)
C#C[C@]1(OC(C)=O)CC[C@H]2[C@@H]3CCC4=CC(=O)CC[C@@H]4[C@H]3CC[C@@]21C	none (no result: HP1b chromo inh, L3MBTL1 inh, JMJD2A Tudor inh, BAZ2B inh)
COc1ccc(N2CCN(C(=O)Cc3ccc(S(=O)(=O)N4CCOCC4)s3)CC2)cc1	HP1b chromo inh 50µM, L3MBTL1 inh inconclusive, JMJD2A Tudor inh 45µM, G9a block 45µM, BAZ2B inh 40µM
Cn1c(Cc2c[nH]c3ccccc23)n[nH]c1=S	JMJD2A Tudor inh 5µM, G9a block inconclusive (no result: L3MBTL1 inh)
CC(=O)c1cccc(Nc2nc(-c3sc(C)nc3C)cs2)c1	none (no result: L3MBTL1 inh)
Cc1cc(C)c2nc(N3CCCN(C(=O)c4ccco4)CC3)c(C#N)cc2c1	Sfp inh 45µM, G9a block inconclusive, BAZ2B inh inconclusive
CN1C(=O)C(O)(CC(=O)c2ccccc2O)c2cc(Br)ccc21 (stereo not drawn)	BAZ2B inh inconclusive
Cc1cc(C(=O)Nc2ccc(N3CCCC3)c(Cl)c2)ccc1[N+](=O)[O-]	HP1b chromo inh inconclusive, L3MBTL1 inh inconclusive, JMJD2A Tudor inh 25µM, BAZ2B inh 28µM
COc1ccc(-c2nc3ccccc3s2)cc1NC(=O)c1cc2ccccc2o1	none (no result: L3MBTL1 inh, Sfp inh)
COc1ccc(C)c2sc(N(CCN(C)C)C(=O)/C=C/c3cccs3)nc12	JMJD2A Tudor inh inconclusive, BAZ2B inh 35.5µM (no result: L3MBTL1 inh, G9a block)
COc1ccccc1COCC(O)CNCC1(N2CCCCC2)CCCCC1 (stereo not drawn)	HP1b chromo inh inconclusive, JMJD2A Tudor inh 1.8µM, G9a block 4.5µM, BAZ2B inh inconclusive
O=C(CSc1ccccc1)N1CCN(c2ccccn2)CC1	JMJD2A Tudor inh inconclusive
CCOC(=O)c1c(C)n(-c2ccccc2)c2ccc(OC(=O)c3cccc(Cl)c3)cc12	none (no result: L3MBTL1 inh, Sfp inh)
COc1ccccc1/C=C/C=N/N1CCN(Cc2ccccc2)CC1	L3MBTL1 inh inconclusive, G9a block 11µM, BAZ2B inh 32µM
Cc1ccc(Nc2nc(NCc3ccco3)c3ccccc3n2)cc1	JMJD2A Tudor inh inconclusive, Sfp inh 10µM, G9a block inconclusive (no result: L3MBTL1 inh)
N#Cc1cc(C#N)c(SCC(=O)N2CC(=O)Nc3ccccc32)nc1N	G9a block inconclusive (no result: Sfp inh)
Cc1ccc(C(=O)NCC(=O)OC(C)C(=O)Nc2ccccc2[N+](=O)[O-])s1 (stereo not drawn)	none (no result: Sfp inh, G9a block, BAZ2B inh)
CCCNc1ccc(-c2nc(-c3ccncc3)no2)cc1[N+](=O)[O-]	none (no result: L3MBTL1 inh, Sfp inh)
CCOc1cccc2sc(N(CCN(C)C)C(=O)/C=C/c3cccs3)nc12	JMJD2A Tudor inh 44.7µM, BAZ2B inh inconclusive (no result: L3MBTL1 inh)
COC(CNC(=O)c1ccc2c3c(onc13)-c1ccccc1C2=O)OC	HP1b chromo inh inconclusive, L3MBTL1 inh inconclusive, JMJD2A Tudor inh 50.1µM, Sfp inh 17.8µM, G9a block 28.2µM, BAZ2B inh inconclusive
O=C(N/N=C/C(Br)=C/c1ccccc1)C(O)c1ccccc1 (stereo not drawn)	none
COC(=O)c1c(NC(=O)c2ccc(OC)cc2OC)sc2c1CCCCC2	none (no result: L3MBTL1 inh, Sfp inh)
CC(=O)C1CCC2C3CC=C4CC(O)CC[C@@]4(C)C3CC[C@]12C (stereo partly drawn)	none (no result: HP1b chromo inh, L3MBTL1 inh, JMJD2A Tudor inh, BAZ2B inh)
CNCCNC[C@H](Cc1cccc2ccccc12)NCCc1ccccc1	JMJD2A Tudor inh inconclusive (no result: Sfp inh, G9a block, BAZ2B inh)
S=C(NCCc1ccccc1)Nc1ccc(Br)cn1	G9a block 7.1µM, BAZ2B inh inconclusive
CC1=Nn2c(nnc2-c2cc(-c3ccccc3)n[nH]2)SC1	G9a block 14µM
CC12CCC(C(=O)n3c1nc1ccccc13)C2(C)C (stereo not drawn)	none
CC(=O)N1CCc2cc(S(=O)(=O)N3CCN(S(=O)(=O)c4c(F)cccc4F)CC3)ccc21	none (no result: HP1b chromo inh, L3MBTL1 inh, Sfp inh, G9a block, BAZ2B inh)
NC(C(=O)O)(c1ccc(P(=O)(O)O)cc1)C1CC1 (stereo not drawn)	none (no result: HP1b chromo inh, L3MBTL1 inh, JMJD2A Tudor inh, BAZ2B inh)
O=C(NN=Cc1ccccc1O)C1CC1	none (no result: L3MBTL1 inh, Sfp inh, G9a block, BAZ2B inh)
O=C(O)c1ccc(Nc2ncnc3c2cnn3Cc2ccccc2)cc1	HP1b chromo inh inconclusive, JMJD2A Tudor inh 50.1µM, Sfp inh inconclusive, G9a block 31.6µM
O=C(CSc1nc(NS(=O)(=O)c2ccccc2)cc(=O)[nH]1)Nc1ccc(F)cc1	L3MBTL1 inh inconclusive, JMJD2A Tudor inh 56µM, BAZ2B inh inconclusive
